Source: PubChem BioAssay (National Center for Advancing Translational Sciences (NCATS))
MARV entry inh – inhibitors of Marburg virus binding or cell entry; Marburg virus pseudotyped entry inhibition, cell reporter; Potency, µM (titrated, usually from 37.8 µM), for inactives: at the top dose activity change, negative = inhibition, actives largely listed as inhibitors; 300,000 tested, 1.8% active; AID 540276; calls by dose curve; tested in HEK293 cells; further: potency means the concentration at half of the fitted maximal effect; on the % scale 0 is the no-effect control and ±100 the full control effect
Shiga inhibitor – Shiga toxin inhibition. inhibition, % at 38.7 µM. 290,000 tested, 9.2% active. Vero cells, Shiga toxin protein synthesis inhibition reporter. AID 2315; in the data active means inhibition mostly above about 28%, no sharp cut-off; inactive means mostly below about 43%; further: 0% is about no effect
LASV entry inh – inhibitors of Lassa virus binding or cell entry; AID 540256; 300,000 tested, 1.2% active; Potency, µM (highest dose often 37.9 µM), for the others: at the top dose activity change, negative = inhibition, usual class: inhibitors; Lassa virus pseudotype entry inhibition, cell reporter; calls by dose curve; tested in HEK293 cells; further: potency means the concentration at half of the fitted maximal effect; on the % scale 0 is the no-effect control and ±100 the full control effect; nearly all actives have a fitted effect of over 50% in size
CHX counter – counter-screen hit for Shiga toxin inhibitors, cycloheximide. cell reporter, cycloheximide protein synthesis inhibition counterscreen. max response, %. 300,000 tested, 12% active. AID 2314; in the data active means max response mostly above about 13%, no sharp cut-off; inactive means mostly below about 14%; further: read at 38.3 µM for the half of the compounds with a filed dose; 0% is about no effect
AMA1 RON2 block – inhibitors of Plasmodium falciparum AMA1-RON2 interaction; AlphaScreen AMA1-biotinylated RON2 peptide binding; Potency, µM (highest dose often 58.2 µM), inactives show at the top dose activity change, negative = inhibition, hits mostly inhibitors; 360,000 tested, 0.2% active; active means well fitted inhibition curve with a large enough effect; inconclusive means small, poorly fitted or top-dose-only effect; inactive means no such curve, though single readings can be large or run the other way;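 further: potency means the concentration at half of the fitted maximal effect; 0% = vehicle wells and -100% = peptide control; nearly all actives have a fitted effect of over 45% in size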
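AMA1 (3D7) with his tag at 25 nM final met compounds first, then biotinylated RON2 peptide at 25 nM; detection used donor plus acceptor beads, 10 µg/mL apiece, read by AlphaScreen after 30 min at room temperature.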
Active calls of the source: *; ? = inconclusive; · = no result given; ! = a repeat was not active; [ ] = remark or other dose. This is one part of a sample in which hits are shown more often than they occur.

SMILES | MARV entry inh | Shiga inhibitor | LASV entry inh | CHX counter | AMA1 RON2 block
Cc1ccc(NC(=S)NC(=O)Cc2ccccc2)c(O)c1 | -27% | 29 | 0% | 32* | 86%
COc1ccc(C(=O)COC(=O)CCc2ccccc2)cc1 | 7%[46.1 µM] | -2 | 1% | 6 | 1%
O=C(CNC(=O)c1ccccc1F)OCc1csc(-c2ccccc2)n1 | ? | 31 | 6% | 18* | 0%
COc1ccc(N2CC(C(=O)NC3CCSC3=O)CC2=O)cc1 (stereo not given) | -9%[46.1 µM] | -5 | 5%[46.1 µM] | -3 | -2%
COC(=O)c1ccc(NC(=O)c2ccc(NC(=O)c3ccco3)cc2)cc1 | ? | -14 | -16%[46.1 µM] | -2 | -7%
C=CCOCCC=C1c2ccccc2[C@@H](OC)[C@@H]1C | -8%[14.2 µM] | · | · | · | ·
O=C(N/N=C/c1ccc2nccnc2c1)c1ccccc1O | · | 24 | · | 15* | ·
CC(=O)C1=C(O)C(=O)N(c2ccc(Br)cn2)C1c1ccc(Br)cc1 (stereo not given) | · | 93* | · | 21* | -10%
COc1ccc(SC[C@H](CC(C)C)N2CCN(CCc3ccccc3)CCC2=O)cc1 | · | 44* | · | 13* | ?
COc1ccc(Nc2nc(-c3sc(NC(C)=O)nc3C)cs2)cc1 | -2% | 1 | · | -1 | ·
Cc1ccc(C)c(Cn2c(=O)n(CCCCCC(=O)NCc3ccc4c(c3)OCO4)c(=O)c3sccc32)c1 | 19%[46.1 µM] | · | ? | · | ·
CN1CCN(CCCNC(=O)C2CC(=O)N(C3CCCCC3)C2)CC1 (stereo not given) | 5% | 1 | ? | 0 | 3%
Cc1ccc(Nc2nc3c(s2)CCC3)c(C)c1 | ? | 56* | -22% | 32* | 30%
COC(=O)c1cnc(SCc2ccc(C)cc2)n1C | -21%[46.1 µM] | 44 | -2% | 32* | 0%
CCOc1ccc(C(=O)Nc2nnn(CC)n2)cc1 | 8% | 75* | ? | 36* | -4%
CC(OC(=O)C1=Cc2ccccc2OC1)C(=O)NCc1ccco1 (stereo not given) | · | 42 | · | 23* | -4%
O=C(NC1=NCCS1)c1ccccc1 | -1% | 20 | ? | 17 | -4%
Cc1ccc(Cc2c(-c3ccccc3)nc3c(Cl)cc(C(F)(F)F)cn23)cc1 | · | · | · | · | 12%
Cn1c2ccccc2c2nnc(SCc3nnc(-c4ccccc4)o3)nc21 | · | -14 | · | -3 | ·
Cc1ccccc1C(=O)N1CCc2ccccc2C1 | -4% | 43 | 20% | 19* | 1%
CN(C)S(=O)(=O)c1cccc(NC(=O)COC(=O)/C=C/c2ccco2)c1 | ? | -3 | 5% | 2 | -7%
Cc1ccc(/C=C/C(=O)N2CCN(S(=O)(=O)c3cccs3)CC2)o1 | · | -4 | · | 23* | -2%
COc1cc(/C=C(\C#N)C(=O)Nc2cccc(C(=O)O)c2)ccc1OCc1ccc(F)cc1 | ? | 61* | 0% | 25* | 16%
O=C(C[n+]1ccccc1)N/N=C/c1cc(Br)ccc1O | 12% | -1 | 9% | -1 | -24%
COc1ccc(C(C(=O)NC2CCCC2)N(Cc2cccnc2)C(=O)c2snc(C(N)=O)c2N)cc1 (stereo not given) | ? | -3 | 0% | -5 | 0%
SMILES | MARV entry inh | Shiga inhibitor | LASV entry inh | CHX counter | AMA1 RON2 block
N#Cc1nc(-c2cccs2)oc1NCc1ccc(Cl)cc1 | -3% | 9 | 1% | 10 | 0%
CCOC(=O)[C@@](O)(C1C(=O)CC(C)(C)CC1=O)C(F)(F)F | 15%[46.1 µM] | · | · | · | ·
CN(C)S(=O)(=O)c1cccc(C(=O)Nc2cc(Cl)ccc2O)c1 | 3% | 34 | -26% | 40* | 6%
CN(C)c1ccc(Cc2ccc(N(C)C)cc2)cc1 | · | · | · | · | 14µM*
Fc1ccc(NC(=S)N2CCc3ccccc3C2)c(F)c1 | -1%[46.1 µM] | 67* | -9%[46.1 µM] | 32* | -26%
CCCCC(=O)Nc1ccc(NC(=O)CCCC)nc1 | 2% | 63 | 17% | 13* | 0%
CC1(C)Cc2c(sc(NC(=O)Nc3ccccc3)c2C(N)=O)CO1 | · | 72 | · | 33* | 5%
COc1ccc(Nc2oc(COc3ccc(C)cc3)nc2C#N)cc1 | -29% | 41* | -27% | 16 | -17%
Cc1cc(NC(=O)c2ccc(Cl)cc2)c(C)cc1O | ? | 66 | -1%[46.1 µM] | 13 | -10%
COc1ccc(CC(Cc2ccc(OC)c(OC)c2)NC=O)cc1OC | · | · | · | · | -3%
CCc1nc(CN(C)C(=O)C2CCC(=O)N(Cc3cccc(F)c3)C2)no1 (stereo not given) | · | 16 | · | 1 | -1%
CN1C(=O)c2ccc(Oc3ccccc3)cc2C1=O | 14%[46.1 µM] | · | 14% | · | -4%
C=CCOc1ccc(C(=O)NC2CCCCC2)cc1 | ? | 111* | 3% | 21* | 0%
NC(=O)C1=C[C@H](c2ccc(Br)cc2)C[C@H](OCc2ccc(CO)cc2)O1 | · | 56* | · | 25* | -4%
S=c1[nH]c2cc3ccccc3cc2[nH]1 | · | 98*! | · | 43*! | 79%
Cc1ccc(/C=C/C(=O)OCC(=O)Nc2cccc(S(=O)(=O)N(C)C)c2)o1 | ? | 17 | -4% | 14* | 5%[11.6 µM]
COc1ccccc1C(=O)NC(CCSC)C(=O)NCc1ccncc1 (stereo not given) | 5% | · | 2% | · | -7%[11.6 µM]
COc1ccc(NC(=O)CN2CCN(c3nc(-c4cccc(OC)c4)cs3)CC2)cc1 | -1% | 1 | 4% | -2 | -9%
Cc1ccc(C2(c3ccccc3)NC(=O)N(CC(=O)NC3(C#N)CCCC3)C2=O)cc1C (stereo not given) | · | · | · | · | 0%
CCn1ncc(/C=N/NC(=O)c2ccc3c(c2)OCO3)c1C | ? | 23 | ? | 4 | -2%
N=C1C(c2nc3ccccc3[nH]2)=C(O)CN1c1ccc(F)cc1 | 15% | 28 | 11% | 38* | 1%
Cn1c(=O)c2c(ncn2CC(=O)Nc2nc3ccc(F)cc3s2)n(C)c1=O | 3% | 31 | 18% | 13* | 1%
Cc1ccc(NCc2ccccc2O)c(C)c1 | ? | 48* | -9% | 20* | ?
COc1cc([C@@H]2Nc3c(F)cccc3[C@@H]3C=CC[C@@H]32)cc(Br)c1OC | 10%[46.1 µM] | · | ? | · | ·
CN(C)S(=O)(=O)n1cnc([C@@H]2[C@@H]3C(=O)OC[C@@H]3C[C@]23N=CN(Cc2ccccc2)C3=O)c1 | · | · | · | · | -3%
SMILES | MARV entry inh | Shiga inhibitor | LASV entry inh | CHX counter | AMA1 RON2 block
Cc1cc(NC(=O)CSc2ccccn2)no1 | 12% | -4 | ? | 11 | -2%
CCN1CCN(CC(=O)c2c(C)n(Cc3ccccc3)c3ccc(OC)cc23)CC1 | ? | -10 | -3% | -3 | 3%
Cc1cc(NC(=O)Nc2cc(Cl)ccc2C)no1 | · | 9 | · | 12* | -1%
Cc1ccc(-n2cc(CNCCc3ncc(C)[nH]3)c(-c3ccc(F)cc3)n2)cc1 | ? | 7 | ? | 14* | 27%
Cc1ccc2[nH]c3c(c2c1)CNCC3 | -23%[46.1 µM] | 1 | 30%[46.1 µM] | -6 | 2%
CCOC(=O)c1c(S(=O)(=O)N2CCC(C(=O)N3CCN(c4cccc(C)c4C)CC3)CC2)c(C)n(C)c1C | · | · | -26%[46.1 µM] | · | ·
O=C(Nc1ccc(C(=O)O)cc1)/C(=C\c1ccc([N+](=O)[O-])cc1)NC(=O)c1ccc(Br)cc1 | 0%[46.1 µM] | -3 | 5%[46.1 µM] | -1 | -10%
